High-throughput results deposited in PubChem by The Scripps Research Institute Molecular Screening Center.
MITF inh = blocks human microphthalmia-associated transcription factor. AlphaScreen MITF homodimerization, bead proximity signal. inhibition, % at 2.6 µM. 0.91% of 650,000 active. AID 1259374; in the data active = inhibition above about 50%
TEAD-YAP block = TEAD-YAP interaction inhibition. 1.4% of 640,000 active. AID 1259422. HEK-TIYL cells, TEAD-Gal4/YAP UAS-luciferase luminescence. inhibition, % at 9.12 µM; in the data active = inhibition above about 32%
GPR151 activ = human GPR151 activation | 1% of 650,000 active | activation, % at 11.2 µM | PathHunter beta-arrestin GPR151 cells, luminescence | Q8TDV0; in the data active = activation above about 4.9%
FBW7 activator = human FBW7 E3 ligase activation, primary screen. Q969H0. AlphaScreen FBW7–phospho-cyclin E peptide binding, activator screen. normalized activity (activation), % at 26.1 µM. 0.13% of 650,000 active; in the data active = normalized activity above about 1.9%;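 note: purified mutant Fbw7 with reduced substrate affinity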
Target sequence (Q969H0 whole entry, looked up): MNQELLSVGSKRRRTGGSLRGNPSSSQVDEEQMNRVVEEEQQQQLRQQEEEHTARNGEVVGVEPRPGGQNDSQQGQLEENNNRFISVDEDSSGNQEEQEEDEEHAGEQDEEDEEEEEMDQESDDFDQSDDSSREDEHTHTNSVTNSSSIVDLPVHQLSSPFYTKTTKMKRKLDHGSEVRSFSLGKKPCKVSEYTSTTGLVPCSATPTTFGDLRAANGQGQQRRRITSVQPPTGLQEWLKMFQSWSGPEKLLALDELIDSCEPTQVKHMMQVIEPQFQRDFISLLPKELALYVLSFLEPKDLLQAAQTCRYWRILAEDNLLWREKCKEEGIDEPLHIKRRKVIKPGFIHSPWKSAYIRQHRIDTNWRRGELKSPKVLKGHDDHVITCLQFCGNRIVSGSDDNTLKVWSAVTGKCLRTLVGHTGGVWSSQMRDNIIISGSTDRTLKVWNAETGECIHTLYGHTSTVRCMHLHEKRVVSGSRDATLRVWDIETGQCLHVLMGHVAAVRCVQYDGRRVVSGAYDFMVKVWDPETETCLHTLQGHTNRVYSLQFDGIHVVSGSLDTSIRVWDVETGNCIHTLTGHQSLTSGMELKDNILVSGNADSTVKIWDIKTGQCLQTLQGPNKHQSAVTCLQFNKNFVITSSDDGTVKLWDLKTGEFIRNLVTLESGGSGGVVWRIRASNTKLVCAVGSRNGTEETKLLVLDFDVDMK
Of the large screens only hits and unclear results are named; the others gave an inactive call. An excerpt weighted towards active compounds, which were near 3.5% of everything screened.

O=C1NC(=S)N(c2cccc(Cl)c2)C(=O)/C1=C/c1ccccc1O	none
O=C(Nc1cccc(C(F)(F)F)c1)c1ccc(Cl)c([N+](=O)[O-])c1	TEAD-YAP block 62
CCOC(=O)C1CCCN(c2c(N3CCN(c4cccc(Cl)c4)CC3)c(=O)c2=O)C1 (configuration not stated)	none
COc1ccc(C2CC(=O)C3=C(C2)NC(C)=C(C(=O)OCc2ccccc2)C3c2cccc([N+](=O)[O-])c2)cc1 (configuration not stated)	TEAD-YAP block 59
CCC[n+]1cccc2cc(OC)ccc21	none
CCC(=O)NC(c1ccc(Cl)cc1)c1ccc2cccnc2c1O (configuration not stated)	TEAD-YAP block 95.0
O=C(NC1CCN(Cc2ccccc2)CC1)c1csc(-c2ccccc2)n1	none
O=C(N/N=C/c1ccc(O)c(O)c1O)c1ccccc1-n1cccc1	MITF inh 56
NC(=O)c1cccc(-c2ccc(C(=O)NC3CC3)cc2)n1	none
Cn1nc(CC(=O)Nc2ccc(Br)cc2F)c2ccccc2c1=O	none
Oc1ccc(CCNc2nc(Nc3ncccn3)nc3c2ncn3-c2ccsc2)cc1	TEAD-YAP block 56
CCCN1C(=O)COc2ccc(-c3csc(NC(=O)C(CC)CC)n3)cc21	TEAD-YAP block 32
COc1ccc2cc(-c3nc(-c4ccccc4)no3)c(=O)oc2c1	TEAD-YAP block 59
COc1ccccc1-c1c(C(F)(F)F)oc2cc(OC(=O)C(C)C)ccc2c1=O	none
CCOC(=O)COc1ccc(S(=O)(=O)Nc2cc(C)cc(C)c2)cc1	none
O=C(CSc1nc2[nH]ncc2c(=O)n1-c1ccccc1)Nc1ccc(Br)cc1	none
COc1ccc(-c2nsc3c(N4CCOCC4)ncnc23)cc1	TEAD-YAP block 82
O=c1c(Oc2ccc(F)cc2)coc2c(O)c(O)ccc12	MITF inh 82.7
O=C(Nc1ccc(F)cc1)c1ccc(Cl)c([N+](=O)[O-])c1	TEAD-YAP block 48
Cc1cccc(NC(=O)c2cnc(N3CCN(c4ccccn4)CC3)c3ccccc23)n1	TEAD-YAP block 40.1
CCOC(=O)c1sc(NC(=O)c2cc(OC)cc(OC)c2)c(C(=O)OCC)c1C	none
CCCc1ccc(-c2ccc(F)c(N3C(=O)c4cccc(F)c4C3=O)c2)nc1	TEAD-YAP block 61.9
O=C(N/N=C\c1cc(Br)ccc1O)c1ccccn1	MITF inh 58.5
CCN(CC)C(=O)Sc1nc2ccccc2s1	TEAD-YAP block 44
CCC(=O)Nc1ccc(S(=O)(=O)Nc2ccc3c(c2)N(C(=O)CC)CCC3)cc1	none
COc1cc(OC)cc(C(=O)N2CCN(Cc3cc(OC)c(OC)c(OC)c3)CC2)c1	none
COc1cccc(C(=O)Nc2ccc3scnc3c2)c1	TEAD-YAP block 63
CCOC(=O)c1nn(CCO)c2c1CN(Cc1ccc3nsnc3c1)CC2	none
CN1CCCc2cc(CCNC(=O)C3CCCCC3)ccc21	none
Fc1ccc2c(c1)nc(NCc1ccncc1)c1nccn12	TEAD-YAP block 49
NC(=O)c1ccc(-c2nc(Nc3ccc(N4CCOCC4)cc3)c3[nH]cnc3n2)cc1	TEAD-YAP block 73
CC1CCN(C2=NC(=O)/C(=C\c3ccccc3Cl)S2)CC1	none
Cc1ccc(CN2CCNC(=O)C2CC(=O)NCCc2cnccn2)o1 (configuration not stated)	none
O=C(Nc1ccc2scnc2c1)c1ccc2ccccc2c1	TEAD-YAP block 66
NC(=O)c1sc2nc3cc4c(cc3cc2c1N)OCO4	TEAD-YAP block 73
COc1ccc(CN2CCc3nnc(CCc4ccccc4)n3CC2)c(OC)c1OC	none
COc1ccc(C(=O)Nn2c(SCC(=O)NCCc3ccc(OC)c(OC)c3)nc3ccccc3c2=O)cc1	TEAD-YAP block 78
Cc1cc(C)c(S(=O)(=O)Nc2cccc(F)c2)c(C)c1	none
Oc1ccc(/C=N/NC(=S)N2CCOCC2)cc1	TEAD-YAP block 50
CCOc1cc(C#N)c(NC(=O)c2cccs2)cc1OCC	TEAD-YAP block 48.0
COc1ccc(NC(=O)COc2c(C)ccc(C)c2C)cc1	TEAD-YAP block 45.8
Cc1nc(SC(C)c2ccccc2)[nH]c(=O)c1CC(=O)N1CCN(c2ccccc2)CC1 (configuration not stated)	none
COc1ccccc1Nc1nc(NCc2ccco2)c2ccccc2n1	none
CCC1(C)Cc2c(sc3nc(SCC(=O)O)[nH]c(=O)c23)CO1 (configuration not stated)	none
O=C(COc1ccc(C(=O)NC2CCCCC2)cc1)Nc1ccccc1F	none
N#Cc1ccsc1NC(=O)c1cccc2ccccc12	TEAD-YAP block 47
C=CCOC(=O)C1C(c2ccccc2)c2c([nH][nH]c2=O)CC1(C)O (configuration not stated)	none
Cn1c(-c2ccccc2)cn2cc(-c3ccccc3)nc12	TEAD-YAP block 100
Oc1cccc(/C=N/Nc2ncnc3nc[nH]c23)c1	none
O=C(Nc1nc(-c2ccccc2)cs1)c1ccccc1[N+](=O)[O-]	none
Cc1ccc(C(=O)n2c(N)nc3ccccc32)cc1	TEAD-YAP block 91
Cc1cc(C(=O)N=c2sc3cc4c(cc3n2C)OCCO4)nn1C	TEAD-YAP block 38
COc1ccc(CC(=O)N2CCNC(=O)C2(C)C)cc1C	none
Cc1cccc(C(C#N)c2cc(C)nc3ncnn23)c1 (configuration not stated)	FBW7 activator 2.1
CCCNC(=O)CCc1nc(-c2ccccc2OCC)no1	none
CCOC(=O)c1cnc2c(OC)cccc2c1Nc1cc(OC)c(OC)c(OC)c1	TEAD-YAP block 56
COc1ccc(C(=O)CS(=O)(=O)c2ccc(C)cc2)cc1Br	none
Cc1cc(C)n(-c2cc(N/N=C/c3ccc(O)cc3O)ncn2)n1	TEAD-YAP block 85
CC(=O)Nc1ccc2nc(NC(=O)c3ccc(Cl)cc3Cl)sc2c1	none
Cc1cc(C)c(S(=O)(=O)N(CC(=O)O)Cc2ccccc2)c(C)c1	none
O=C(Nc1ccc(I)cc1)c1ccccc1Br	none
COc1cccc(NC(=O)c2cnc(N3CCN(c4ccccn4)CC3)c3ccccc23)c1	TEAD-YAP block 61.7
Cc1cccc(-c2noc(-c3ccc(C(C)(C)C)cc3)n2)c1	TEAD-YAP block 48.7
CCc1ccc(C2=CC(c3ccccc3F)n3c(nc4ccccc43)N2)cc1 (configuration not stated)	TEAD-YAP block 68
CN(C)S(=O)(=O)c1cccc(NC(=S)Nc2ccc3[nH]c(=O)[nH]c3c2)c1	none
COc1ccc(C(=O)c2sc3nc4c(cc3c2N)C(=O)CCC4)cc1	none
CCOC(=O)N(NC(=O)C(O)(c1ccc(OC)cc1)c1ccc(OC)cc1)C(C)c1ccc(OC)cc1 (configuration not stated)	none
Cc1ccccc1S(=O)(=O)Cc1ccc(C(=O)N2CCCCC2)o1	none
CC(C)C[C@H]1NC(=O)[C@@H]2C[C@H](NCc3cn(C)nc3-c3ccccc3)CN2C1=O	FBW7 activator 2.5
COc1ccc(C(=O)Nn2c(SCc3ccc(F)cc3)nc3ccccc3c2=O)cc1	TEAD-YAP block 51.6
CNC(=O)c1ccccc1Nc1cc(Nc2ccc(N3CCOCC3)cc2C)ncc1C(F)(F)F	TEAD-YAP block 71
Cc1ccc(S(=O)Cc2ccc(C(=O)N3CCN(C(=O)c4ccco4)CC3)o2)cc1 (configuration not stated)	none
COc1cc(Nc2ncc(C)c(NCc3cccnc3)n2)cc(OC)c1OC	none
CCN1CCN(c2c(Cl)cccc2NC(=O)c2ccc(Cl)s2)CC1	none
